Laboratory results: PubChem BioAssay (NCI)
About 79,000 compounds went through this panel and 15% of them were active in at least one assay; those are over-represented in the sample as a whole. Calls of active or inactive are those of the source. Cut-off read from the data, not from the text of the source: active = growth inhibition above about 70%; inactive = the rest.

Key:
[1] = NCI Yeast Anticancer Drug Screen. Data for the rad52 strain (AID 147);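 note: 0% = growth of vehicle-treated control cultures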; conditions: S. cerevisiae rad52 mutant growth inhibition, active compounds read high
Method in brief: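 Screen used a yeast mutant impaired in DNA repair. After compound exposure, growth was measured. Values reflect inhibition compared with vehicle-treated cells.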

[2] = NCI Yeast Anticancer Drug Screen. Data for the wt1 strain (AID 149);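 note: 0% = growth of vehicle-treated wt1 cultures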; conditions: S. cerevisiae wt1 strain (SPY 50644) growth inhibition, active compounds read high
Method in brief: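 Measured: growth of wt1 yeast under compound versus vehicle treatment, reported as inhibition.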

[3] = NCI Yeast Anticancer Drug Screen. Data for the rad50EPP+ strain (AID 151);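 note: 0% = growth of vehicle-treated control cultures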; conditions: S. cerevisiae rad50 mutant strain, active compounds read high
Method in brief: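 Exposing the rad50EPP+ strain to each compound, growth was compared with vehicle-only cultures to give inhibition.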

[4] = NCI Yeast Anticancer Drug Screen. Data for the mgt1 strain (AID 153); conditions: S. cerevisiae mgt1 mutant growth inhibition, active compounds read high
Method in brief: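 Genetically defined yeast (mgt1) treated with compound; inhibition of growth expressed against vehicle-treated controls.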

[5] = NCI Yeast Anticancer Drug Screen. Data for the rad50 strain (AID 155);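 note: 0% = growth of vehicle-only cultures of the same strain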; conditions: S. cerevisiae rad50 strain growth inhibition, active compounds read high
Method in brief: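 Growth of the mutant yeast was measured after compound exposure and referenced to vehicle-treated cultures.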

[6] = NCI Yeast Anticancer Drug Screen. Data for the mec2-1 strain (AID 157); conditions: S. cerevisiae mec2-1 strain, active compounds read high
Method in brief: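 Readout is yeast growth inhibition, normalised to vehicle-treated controls, in the mec2-1 strain exposed to compound.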

[7] = NCI Yeast Anticancer Drug Screen. Data for the rad14 strain (AID 159);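 note: 0% = growth of vehicle-treated control cultures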; conditions: S. cerevisiae rad14 strain growth inhibition, active compounds read high
Method in brief: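 Here, inhibition of yeast growth was measured after compound exposure, using a strain with a genetic defect in DNA damage repair and vehicle-treated cultures as the reference.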

[8] = NCI Yeast Anticancer Drug Screen. Data for the sgs1 mgt1 strain (AID 161);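 note: 0% = growth of cultures given vehicle only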; conditions: S. cerevisiae sgs1 mgt1 strain, active compounds read high
Method in brief: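 Percent growth inhibition was derived by comparing compound-exposed mutant yeast with vehicle-exposed cultures. The strain carries alterations in DNA damage repair.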

[9] = NCI Yeast Anticancer Drug Screen. Data for the CLN2oe strain (AID 163);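 note: 0% = growth of vehicle-only control cultures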; conditions: S. cerevisiae CLN2oe strain, active compounds read high
Method in brief: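 Values reflect how much compound exposure reduced yeast growth, referenced to vehicle-exposed cells. Assay organism is a strain with a defined genetic change affecting cell-cycle control.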

[10] = NCI Yeast Anticancer Drug Screen. Data for the cln2 rad14 strain (AID 165);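 note: 0% = growth equal to vehicle treated cultures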; conditions: S. cerevisiae cln2 rad14 strain, active compounds read high
Method in brief: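 Relative to vehicle controls, growth inhibition of compound-treated cln2 rad14 yeast was recorded.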

[11] = NCI Yeast Anticancer Drug Screen. Data for the bub3 strain (AID 167); conditions: S. cerevisiae bub3 mutant strain, active compounds read high
Method in brief: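 Whole-cell yeast assay. The mutant strain was incubated with compounds, and growth inhibition was determined by comparison with vehicle-treated cells.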

[12] = NCI Yeast Anticancer Drug Screen. Data for the wt2 strain (AID 169);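 note: 0% = growth of vehicle-treated yeast cultures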; conditions: S. cerevisiae wt2 strain growth inhibition, active compounds read high
Method in brief: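 Values express reduction in yeast growth under compound treatment, referenced to vehicle-treated cells.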

[13] = NCI Yeast Anticancer Drug Screen. Data for the mlh1 strain (AID 171);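 note: 0% = growth of vehicle-treated control cultures of the same strain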; conditions: S. cerevisiae mlh1 strain growth inhibition, active compounds read high
Method in brief: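 Steps: expose the defined-mutant yeast strain to compound; expose a parallel culture to vehicle; measure growth; express compound effect as inhibition relative to the vehicle culture.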

[14] = NCI Yeast Anticancer Drug Screen. Data for the sgs1 strain (AID 173);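 note: 0% = growth of vehicle-only control cultures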; conditions: S. cerevisiae sgs1 mutant, active compounds read high
Method in brief: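 Treat defined-mutant yeast with compound; measure growth; calculate inhibition relative to vehicle-treated cells.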

[15] = NCI Yeast Anticancer Drug Screen. Data for the mlh1 rad18 strain (AID 175); conditions: S. cerevisiae mlh1 rad18 strain growth inhibition, active compounds read high
Method in brief: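 Test agents were incubated with a yeast strain of defined genotype (DNA damage repair defect). Inhibition of growth was derived by comparison with vehicle-exposed cultures.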

[16] = NCI Yeast Anticancer Drug Screen. Data for the rad18 strain (AID 177); conditions: S. cerevisiae rad18 mutant growth inhibition, active compounds read high
Method in brief: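 A genetically defined yeast mutant impaired in DNA damage repair was treated with test compounds, then its growth was measured against cultures receiving vehicle alone.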

[17] = at 5.0 µM (retest, dose inferred, filed as 0.5)
[18] = at 50.0 µM (retest, dose inferred, filed as 5.0)

Measured: growth inhibition

Cc1nc(-c2ccccc2)c(-c2ccccc2)s1
active: [1]; at 100.0 µM 98% | [2]; at 100.0 µM 98% | [4]; at 33.0 µM 95% | [4]; at 100.0 µM 99% | [5]; [17] 98% | [5]; at 33.0 µM 77% | [5]; [18] 100% | [5]; at 50.0 µM 84.4% | [5]; at 100.0 µM 97% | [6]; [17] 96% | [6]; [18] 100% | [6]; at 50.0 µM 84.5% | [6]; at 100.0 µM 97% | [7]; at 33.0 µM 84% | [7]; at 100.0 µM 97% | [8]; [18] 100% | [8]; at 50.0 µM 88.4% | [9]; at 100.0 µM 96% | [10]; [17] 71% | [10]; [18] 101% | [11]; at 33.0 µM 78% | [11]; [18] 101% | [11]; at 50.0 µM 84.5% | [11]; at 100.0 µM 98% | [12]; at 33.0 µM 81% | [12]; at 100.0 µM 97% | [13]; at 33.0 µM 87% | [13]; at 100.0 µM 97% | [14]; at 33.0 µM 86% | [14]; at 100.0 µM 98% | [15]; [17] 100% | [15]; [18] 100% | [15]; at 50.0 µM 86.5% | [16]; at 100.0 µM 94%
inactive: [1]; at 1.2 µM 23% | [1]; at 3.7 µM 0% | [1]; at 11.0 µM 17% | [1]; at 33.0 µM 68% | [2]; at 1.2 µM -12% | [2]; at 3.7 µM 9% | [2]; at 11.0 µM 9% | [2]; at 33.0 µM 59% | [3]; at 1.2 µM -24% | [3]; at 3.7 µM 4% | [3]; at 11.0 µM 29% | [3]; at 33.0 µM 50% | [3]; at 100.0 µM 65% | [4]; at 1.2 µM 24% | [4]; at 3.7 µM 8% | [4]; at 11.0 µM 44% | [5]; at 1.2 µM -29% | [5]; at 3.7 µM -24% | [5]; at 11.0 µM -19% | [6]; at 1.2 µM 3% | [6]; at 3.7 µM 26% | [6]; at 11.0 µM 24% | [6]; at 33.0 µM 67% | [7]; at 1.2 µM 9% | [7]; at 3.7 µM 10% | [7]; at 11.0 µM 7% | [8]; [17] -6% | [9]; at 1.2 µM -2% | [9]; at 3.7 µM -17% | [9]; at 11.0 µM 1% | [9]; at 33.0 µM 39% | [10]; at 50.0 µM 66.1% | [11]; at 1.2 µM 6% | [11]; at 3.7 µM 2% | [11]; [17] 8% | [11]; at 11.0 µM 22% | [12]; at 1.2 µM -38% | [12]; at 3.7 µM -16% | [12]; at 11.0 µM -20% | [13]; at 1.2 µM 29% | [13]; at 3.7 µM 16% | [13]; at 11.0 µM 41% | [14]; at 1.2 µM -11% | [14]; at 3.7 µM -1% | [14]; at 11.0 µM 6% | [16]; at 1.2 µM -10% | [16]; at 3.7 µM 8% | [16]; at 11.0 µM 6% | [16]; at 33.0 µM 67%
